# Results reported in PubChem BioAssay (NCI).
# Compounds without any hit were thinned out: in the full panel of roughly 83,000, 20% have a hit.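 How to read the values: 0–100, growth inhibition (40 = 60% inhibited); 0, no net growth; -100 to 0, cell death (-40 = 40% of starting cells died; -100 = all dead).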 Values without a mark were called inactive. The source made the active and inactive calls. The calls were made as follows: active = growth percent below 10; inactive = the rest.
# System: HS 578T breast
# Experiment: NCI-60 one-dose screen, 48 h (100 = growth as untreated, 0 = no growth, -100 = all killed)
# Settings: 10 µM unless noted
row,SMILES,growth
1,CCN(CC)C(=O)O/N=C(/C)c1ccccc1,123%
2,C=C1C(=O)O[C@H]2[C@H]1CC/C(COC(=O)NCc1ccc(Cn3c(=O)sn(CCCl)c3=O)cc1)=C\CC[C@@]1(C)O[C@@H]21,97.1%
3,COc1ccc2c(c1)sc1nc(-c3ccccc3)c(-c3cccc4ccccc34)n12,19.8%
4,c1ccc(-c2nnn(-c3ccccc3)n2)cc1,112%
5,CC(C)N(C(=S)SSC(=S)N(C(C)C)C(C)C)C(C)C,106%
6,Cc1ccc2c(C)c3c(ccc4ccccc43)c[n+]2c1,77.8%
7,O=C(N/N=C/c1ccc([N+](=O)[O-])cc1)c1ccccc1Nc1ccnc(C(F)(F)F)c1,-27.6% (active)
8,CC(C)CC1NC(=O)C(CC(C)C)N(CO)C1=O (stereo not drawn),106%
9,Cc1ccccc1C1CC(=O)c2ccccc2C1C (stereo not drawn),98.9%
10,O=C1/C(=C/N2N=C(c3ccc(Cl)cc3)CC2c2ccccc2O)SC(=S)N1c1cccc(C(F)(F)F)c1 (stereo not drawn),71%
11,CN(C)CC(=O)c1ccc2cc(Br)c3ccccc3c2c1,55.4%
12,CCN(C(=O)CCl)C(C)(C)C(SSSC(c1ccc(Cl)cc1)C(C)(C)N(CC)C(=O)CCl)c1ccc(Cl)cc1 (stereo not drawn),92.5%
13,COc1ccc(NC(=O)Cn2c(=O)sc3c(-c4ccc(Cl)cc4)cc(-c4ccc(Cl)cc4)nc32)cc1,108%
14,COc1cccc(/C=N\Nc2ccc([N+](=O)[O-])cn2)c1O,63.9%
15,CCN(CC)CC(=O)Nc1c(C)cc(C(=O)NN)cc1C,91.1%
16,CCCC(CCC)(C(N)=O)C(=O)O,106%
17,COc1cnc2c(c1)C(=O)c1c-2n(CCCNC(C)C)c(=O)c2cc(Cl)ccc12,58.1%
18,Cc1nn(-c2cccc(Cl)c2)c(C)c1N=Nc1ccc(Br)cc1,96.6%
19,CCCCCCCCCCCCNC(=O)N[C@H](C(=O)N[C@H]1/C=C/OCCNC(=O)/C=C/[C@H](C(C)C)NC1=O)C(C)C,74.2%
20,Cc1ccc(C(CN(C)C)C(=O)c2ccccc2)cc1 (stereo not drawn),83.5%

row,SMILES,growth
1,CCCCCCCCCCCCCCCCCC(=O)[O][Sn]([CH2]CCC)([CH2]CCC)[CH2]CCC,-8.64% (active)
2,Cc1c2c(cc3c1[nH]c1ccccc13)C=NCC2,99.1%
3,COc1ccc(C(=O)C(CN(C)C)c2ccc(OC)cc2)cc1 (stereo not drawn),92.2%
4,CC(=O)O[C@H]1CC[C@]2(C)[C@H]3CC=C4[C@@H]5CC(C)(C)CC[C@]5(C(=O)OCC(COC(=O)C(Cl)Cl)(COC(=O)C(Cl)Cl)NC(=O)C(Cl)Cl)CC[C@@]4(C)[C@]3(C)CC[C@H]2C1(C)C,83.9%
5,COc1ccc2c(c1)C1=NN(C(=O)CO)[C@H](c3ccc(OC(F)(F)F)cc3)[C@@H]1CC2,85.7%
6,COc1ccc(Cl)cc1Nc1nc(C(F)(F)F)ccc1C(=O)NN,95.8%
7,CC(C)c1cccc(C#N)c1,101%
8,COc1ccc2nc3ccccc3c(NCc3ccc(C)cc3)c2c1,42.7%
9,CS(=O)(=O)c1ccc(C(=O)N/N=C/c2ccccc2Cl)cc1,98.1%
10,CC(C)(C)c1ccc(C(=O)Nc2sc3cc(O)ccc3c2C(N)=O)cc1,96.1%
11,COc1cc(/C=C\c2cc(/C=C\c3ccc(O)c(OC)c3)n(C(=O)Nc3ccc(C(F)(F)F)cc3)n2)ccc1O,51.9%
12,CCOC(=O)c1cc(N)nc2ccccc12,82.7%
13,CCSCC1CC(O)(c2ccccc2)C(c2ccccc2)C(c2ccc(F)cc2)O1 (stereo not drawn),-35.3% (active)
14,CN1C2CCC1/C(=C\c1ccc(Cl)cc1)C(=O)/C2=C/c1ccc(Cl)cc1,75.5%
15,CCOC(=O)C1=C(C)NC(=S)NC1c1ccccc1 (stereo not drawn),98.9%
16,C=C1C(=O)O[C@H]2[C@H]1CC/C(COC(=O)N[C@@H](Cc1c[nH]c3ccccc13)C(=O)OC)=C\CC[C@@]1(C)O[C@@H]21,77.8%
17,Cc1nc(N)nc2c1CCC(Nc1ccccc1)S2 (stereo not drawn),103%
18,COc1cc(OC)c2sc(-c3ccc(-n4cncc4-c4ccc(OC)c(N)c4)cc3)nc2c1,94.1%
19,COc1cc(OC)cc(-c2ccc(-c3ccc(C(=N)N)s3)s2)c1,-40.4% (active)

# System: NCI/ADR-RES ovarian
# Experiment: as above
# Settings: 10 µM unless noted
row,SMILES,growth
1,CCN(CC)C(=O)O/N=C(/C)c1ccccc1,103%
2,C=C1C(=O)O[C@H]2[C@H]1CC/C(COC(=O)NCc1ccc(Cn3c(=O)sn(CCCl)c3=O)cc1)=C\CC[C@@]1(C)O[C@@H]21,113%
3,COc1ccc2c(c1)sc1nc(-c3ccccc3)c(-c3cccc4ccccc34)n12,4.62% (active)
4,c1ccc(-c2nnn(-c3ccccc3)n2)cc1,116%
5,CC(C)N(C(=S)SSC(=S)N(C(C)C)C(C)C)C(C)C,104%
6,Cc1ccc2c(C)c3c(ccc4ccccc43)c[n+]2c1,95.9%
7,O=C(N/N=C/c1ccc([N+](=O)[O-])cc1)c1ccccc1Nc1ccnc(C(F)(F)F)c1,71.9%
8,CC(C)CC1NC(=O)C(CC(C)C)N(CO)C1=O (stereo not drawn),117%
9,Cc1ccccc1C1CC(=O)c2ccccc2C1C (stereo not drawn),108%
10,O=C1/C(=C/N2N=C(c3ccc(Cl)cc3)CC2c2ccccc2O)SC(=S)N1c1cccc(C(F)(F)F)c1 (stereo not drawn),56.4%
11,CN(C)CC(=O)c1ccc2cc(Br)c3ccccc3c2c1,72.8%
12,CCN(C(=O)CCl)C(C)(C)C(SSSC(c1ccc(Cl)cc1)C(C)(C)N(CC)C(=O)CCl)c1ccc(Cl)cc1 (stereo not drawn),89.8%
13,COc1ccc(NC(=O)Cn2c(=O)sc3c(-c4ccc(Cl)cc4)cc(-c4ccc(Cl)cc4)nc32)cc1,89.2%
14,COc1cccc(/C=N\Nc2ccc([N+](=O)[O-])cn2)c1O,18.6%
15,CCN(CC)CC(=O)Nc1c(C)cc(C(=O)NN)cc1C,98.5%
16,CCCC(CCC)(C(N)=O)C(=O)O,107%
17,COc1cnc2c(c1)C(=O)c1c-2n(CCCNC(C)C)c(=O)c2cc(Cl)ccc12,-9.91% (active)
18,Cc1nn(-c2cccc(Cl)c2)c(C)c1N=Nc1ccc(Br)cc1,105%
19,CCCCCCCCCCCCNC(=O)N[C@H](C(=O)N[C@H]1/C=C/OCCNC(=O)/C=C/[C@H](C(C)C)NC1=O)C(C)C,101%
20,Cc1ccc(C(CN(C)C)C(=O)c2ccccc2)cc1 (stereo not drawn),49.7%

row,SMILES,growth
1,CCCCCCCCCCCCCCCCCC(=O)[O][Sn]([CH2]CCC)([CH2]CCC)[CH2]CCC,-86.6% (active)
2,Cc1c2c(cc3c1[nH]c1ccccc13)C=NCC2,85.6%
3,COc1ccc(C(=O)C(CN(C)C)c2ccc(OC)cc2)cc1 (stereo not drawn),67.3%
4,CC(=O)O[C@H]1CC[C@]2(C)[C@H]3CC=C4[C@@H]5CC(C)(C)CC[C@]5(C(=O)OCC(COC(=O)C(Cl)Cl)(COC(=O)C(Cl)Cl)NC(=O)C(Cl)Cl)CC[C@@]4(C)[C@]3(C)CC[C@H]2C1(C)C,78%
5,COc1ccc2c(c1)C1=NN(C(=O)CO)[C@H](c3ccc(OC(F)(F)F)cc3)[C@@H]1CC2,85.5%
6,COc1ccc(Cl)cc1Nc1nc(C(F)(F)F)ccc1C(=O)NN,9.26% (active)
7,CC(C)c1cccc(C#N)c1,91%
8,COc1ccc2nc3ccccc3c(NCc3ccc(C)cc3)c2c1,23.8%
9,CS(=O)(=O)c1ccc(C(=O)N/N=C/c2ccccc2Cl)cc1,106%
10,CC(C)(C)c1ccc(C(=O)Nc2sc3cc(O)ccc3c2C(N)=O)cc1,71.7%
11,COc1cc(/C=C\c2cc(/C=C\c3ccc(O)c(OC)c3)n(C(=O)Nc3ccc(C(F)(F)F)cc3)n2)ccc1O,51.7%
12,CCOC(=O)c1cc(N)nc2ccccc12,104%
13,CCSCC1CC(O)(c2ccccc2)C(c2ccccc2)C(c2ccc(F)cc2)O1 (stereo not drawn),-24.8% (active)
14,CN1C2CCC1/C(=C\c1ccc(Cl)cc1)C(=O)/C2=C/c1ccc(Cl)cc1,43.7%
15,CCOC(=O)C1=C(C)NC(=S)NC1c1ccccc1 (stereo not drawn),109%
16,C=C1C(=O)O[C@H]2[C@H]1CC/C(COC(=O)N[C@@H](Cc1c[nH]c3ccccc13)C(=O)OC)=C\CC[C@@]1(C)O[C@@H]21,88.2%
17,Cc1nc(N)nc2c1CCC(Nc1ccccc1)S2 (stereo not drawn),104%
18,COc1cc(OC)c2sc(-c3ccc(-n4cncc4-c4ccc(OC)c(N)c4)cc3)nc2c1,77.4%
19,COc1cc(OC)cc(-c2ccc(-c3ccc(C(=N)N)s3)s2)c1,-58% (active)
